Screening results deposited in PubChem by National Center for Advancing Translational Sciences (NCATS).
A selection: hits, their analogues and other compounds. The true share with any hit is near 3.3%.
NS1 inh: blocks influenza NS1 protein function; Potency, µM (highest dose often 46.1 µM); actives 0.4% (n = 270,000); calls by dose curve; also: actives are rising curves; nearly all actives have a fitted effect of over 50% in size
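A cell-based growth assay was used: compounds that relieve NS1-induced slow growth of budding yeast raise OD600. Assay medium was yeast nitrogen base with ammonium sulphate and -URA supplement, pH 6.0, with 2% galactose.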
LmPK inh: blocks Leishmania mexicana pyruvate kinase activity | Q27686 | actives 0.37% (n = 290,000) | purified LmPK, Kinase-Glo ATP luminescence, 1 h | Potency, µM (doses to about 57.5 µM), actives largely listed as inhibitors
Target sequence (Q27686 whole entry, looked up): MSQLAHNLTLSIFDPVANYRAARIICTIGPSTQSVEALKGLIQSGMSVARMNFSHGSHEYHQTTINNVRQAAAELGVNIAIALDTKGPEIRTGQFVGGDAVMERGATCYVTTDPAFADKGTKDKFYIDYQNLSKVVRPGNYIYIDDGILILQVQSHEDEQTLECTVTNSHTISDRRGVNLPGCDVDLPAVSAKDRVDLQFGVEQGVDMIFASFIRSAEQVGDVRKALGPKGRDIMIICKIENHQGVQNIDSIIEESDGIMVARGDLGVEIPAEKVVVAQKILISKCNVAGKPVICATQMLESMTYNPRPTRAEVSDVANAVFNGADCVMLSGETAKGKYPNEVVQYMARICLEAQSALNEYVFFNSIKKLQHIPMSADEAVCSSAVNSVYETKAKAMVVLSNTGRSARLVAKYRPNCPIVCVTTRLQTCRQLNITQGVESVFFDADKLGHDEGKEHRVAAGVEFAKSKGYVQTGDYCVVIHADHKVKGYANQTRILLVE
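0.1 nM LmPK, 0.5 mM PEP, 0.1 mM ADP; 50 mM imidazole pH 7.2, 7 mM MgCl2, 50 mM KCl; 1 h RT. Kinase-Glo luminescence readout, normalized to no-enzyme (full inhibition) and uninhibited wells.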
SARS PLP yeast: SARS-CoV PLP inhibition in yeast | S. cerevisiae expressing SARS-CoV PLpro, growth rescue | Potency, µM (titrated, usually from 32.9 µM), most hits filed as activators | actives 0.19% (n = 330,000); calls by dose curve; also: nearly all actives have a fitted effect of over 55% in size
Sm TGR block: blocks Schistosoma mansoni thioredoxin glutathione reductase. Q962Y6. purified TGR, DTNB reduction, TNB absorbance 405 nm. Potency, µM (highest dose often 114 µM), hits mostly inhibitors. actives 3% (n = 360,000). AID 485364; also: nearly all actives have a fitted effect of over 60% in size
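Kinetic colorimetric format: TGR-catalysed, NADPH-driven DTNB reduction monitored via TNB absorbance. Enzyme dispensed at 20 nM; compound exposure 15 min at room temperature before reaction start.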
RE007 growth inh: less growth of the S. pombe RE007 Vpr strain; AID 651644; Potency, µM (highest dose often 92.2 µM), hits mostly inhibitors; S. pombe RE007 Vpr strain, BacTiter-Glo ATP luminescence, 24 h; actives 0.21% (n = 360,000); active = well fitted falling curve with a large enough effect; inconclusive = small, poorly fitted or top-dose-only effect; inactive = no such curve, though single readings can be large or run the other way; also: nearly all actives have a fitted effect of over 50% in size
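Fission yeast strain RE007, carrying one chromosomally integrated HIV-1 vpr copy, was seeded at OD 0.01 in PMG+AL medium with 23 nL pinned compound. After 24 h at 30 °C and 99% humidity, viability was read by BacTiter-Glo luminescence.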
TbPYK inhibitor: T. brucei pyruvate kinase inhibition. actives 0.12% (n = 410,000). Q57TT1. TbPYK enzyme, Kinase-Glo Plus ATP luminescence, 45 min. Potency, µM (doses to about 76.8 µM), hits mostly inhibitors; also: nearly all actives have a fitted effect of over 50% in size
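ADP (130 uM final) triggers the TbPYK reaction after compound addition; incubation is 45 min at room temperature. Kinase-Glo Plus is then added and luminescence imaged. Normalized data are fitted to concentration-effect curves.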
A number is an active result; i = inactive; ? = inconclusive; nt = not tested or not shown; [ ] = dose if it differs, or a comment. Unless noted, calls follow the shape of the dose curve; as a rule, active = well fitted curve in the direction sought with a large enough effect; inconclusive = small, poorly fitted or top-dose-only effect, or another doubt; inactive = no such curve, though single readings can be large; an effect the other way counts as inactive or inconclusive.

SMILES	NS1 inh	LmPK inh	SARS PLP yeast	Sm TGR block	RE007 growth inh	TbPYK inhibitor
C=C1C(=O)O[C@H]2[C@H]1[C@H](OC(=O)/C(C)=C\C)C[C@]1(CO1)[C@@H]1[C@H](OC(C)=O)C=C(C)[C@]21O	nt	nt	nt	nt	i	i
O=C(O)C[C@H](Cc1ccccc1Cl)C(=O)O	i	nt	nt	nt	nt	nt
Cc1cc(C)n(C2CC(=O)N(c3cccc(Cl)c3)C2=O)n1 (configuration not stated)	nt	i	i	25µM	i	i
C[C@]12C=CC(=O)N[C@@H]1CC[C@@H]1C2CC[C@]2(C)C(C(=O)Nc3cc(C(F)(F)F)ccc3C(F)(F)F)CC[C@@H]12 (some centres not stated)	nt	nt	nt	nt	nt	i
CCCCn1c(-c2csc3c2CCCC3)n[nH]c1=S	i	13µM	i	i	i	?
O=C1CC(NC23CC4CC(CC(C4)C2)C3)C(=O)N1c1ccc2c(c1)OCO2 (configuration not stated)	i	i	i	45µM	i	i
CCN1C(=O)[C@H]2[C@@H](c3ccc(-c4ccc(Cl)c(Cl)c4)c(OC)c3)N[C@@](C)(C(=O)OC)[C@H]2C1=O	nt	nt	i	40µM	i	i
CCOC(=O)C(NC(=O)CC)(Nc1sc(C)c(CC)c1C#N)C(F)(F)F (configuration not stated)	i	i	i	50µM	i	i
COC(=O)c1c(-c2ccco2)csc1NC(=O)C1CC=CCC1C(=O)O (configuration not stated)	?	i	i	45µM	i	i
C=C(C)C1(O)OC(=O)C=C1OC (configuration not stated)	i	i	i	6.3µM	i	i
Cn1c(=O)c2c(nc(NCc3ccccc3)n2Cc2ccc(Cl)c(Cl)c2)n(C)c1=O	nt	nt	nt	i	nt	i
Cc1ccc(C(=O)N2CCc3cc(CNC(=O)c4ccccc4F)ccc32)cc1	nt	nt	nt	i	nt	i
COC(=O)CSc1[nH]c2ccc(Br)cc2c1[N+](=O)[O-]	nt	i	i	2.5µM	i	i
O=C1NCCN1c1ncc([N+](=O)[O-])s1	nt	nt	nt	i	i[18.4 µM]	i
CC1=C(C(=O)Nc2ccc(C)cc2C)C(c2ccc(O)cc2)n2nnnc2N1 (configuration not stated)	nt	nt	nt	i	nt	i
O=C(COC(=O)c1ccc(Cl)c([N+](=O)[O-])c1)NC1CCCC1	i	i	i	i	i	i
COc1ccc(N/C=C(\[N+](=O)[O-])S(=O)(=O)c2ccccc2)cc1	i	i	i	?	i	i
Cc1ccc(-c2nn(-c3ccc(F)cc3F)c3c2cnc2c(F)cccc23)cc1	nt	nt	nt	i	nt	i
COc1ccc(C2CC(=O)c3c([nH]c(C(=O)OC4CCCCCC4)c3C)C2)cc1OC (configuration not stated)	nt	nt	nt	i	nt	i
CCC(C)NC(=O)CS(=O)Cc1nc(-c2cccc(C)c2)oc1C (configuration not stated)	i	i	i	25µM	i	i
Cc1cccc(NC(=S)NC(=O)C2CC2)c1	i	i	i	35.5µM	nt	nt
O=C(O)c1ccccc1-n1ncc2c1/C(=C/c1ccc(Cl)cc1)CC2	i	i	i	14µM	nt	nt
Cc1cccc(N2C(=O)CC(N3CCN(c4ccccc4)CC3)C2=O)c1 (configuration not stated)	i	i	i	i	i	i
Cc1ccc2cc(CN(CC3CCCO3)C(=O)c3ccco3)c(=O)[nH]c2c1C (configuration not stated)	i	nt	nt	nt	nt	nt
O=C(C1CCCN(C2CC(=O)N(c3ccc(F)cc3)C2=O)C1)N1CCCC1 (configuration not stated)	i	i	i	?	45µM	i
SMILES	NS1 inh	LmPK inh	SARS PLP yeast	Sm TGR block	RE007 growth inh	TbPYK inhibitor
O=C(O)c1ccc(N2C(=O)CC(N3CCN(c4cccc(C(F)(F)F)c4)CC3)C2=O)cc1 (configuration not stated)	i	i	i	89µM	i	i
Cc1ccccc1C(=O)Nc1c(C)nc2ccccn2c1=O	nt	nt	nt	i	nt	i
O=C(NC1CCCCCCC1)c1cnccn1	i	i	i	i[11.4 µM]	i	i
CCCN(C(=O)C(C)Oc1cccc(Cl)c1)c1c(N)n(Cc2ccccc2)c(=O)[nH]c1=O (configuration not stated)	i	i	i	i	i	i
CC(=O)N1CCc2cc(S(=O)(=O)NC(Cc3ccccc3)C(=O)Nc3cccc(C)c3)ccc21 (configuration not stated)	nt	nt	nt	i	nt	i
COc1ccc(Cl)cc1NC(=O)c1c(NCc2cccnc2)sc2c1CCCC2	nt	nt	nt	20µM	nt	?
COc1ccccc1N1CCN(C(=O)Cn2cnc3onc(-c4ccc(F)cc4)c3c2=O)CC1	nt	nt	nt	i	nt	i
N#Cc1c(N)sc2c1CCCCCC2	i	i	i	i	i	i
